The nature of this assay: NCI Yeast Anticancer Drug Screen. Data for the wt2 strain (AID 169).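 Further: 0% = growth of vehicle-treated yeast cultures.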 The note with it: S. cerevisiae wt2 strain growth inhibition, hits give high values. As to the method: Growth inhibition of yeast strains with defined genetic alterations is measured as a screen for potential anti-cancer activity. Selected strains with alterations in DNA damage repair or cell cycle control were exposed to compounds and growth inhibition was measured relative to vehicle treated controls. The strain used in this assay is wt2

The panel holds about 79,000 compounds, 15% with a hit somewhere; the sample as a whole holds those more often. A number with no mark means an inactive call. The source made the active and inactive calls. No stated cut-off is given here; in the data, active means growth inhibition above about 70%; inactive means the rest.

Regarding `Cc1c(C)c(C)c(CSC(=N)N)c(C)c1C`, the growth inhibition is -41% (at 1.2 µM); -38% (at 3.7 µM); -32% (at 11.0 µM); 57% (at 33.0 µM); 99% (active) (at 100.0 µM).

Take `O=C(/C=C/c1cc(Cl)cc(Cl)c1O)c1cccc(O)c1`: the growth inhibition was 29% (at 1.2 µM); 27% (at 3.7 µM); 89% (active) (at 11.0 µM); 98% (active) (at 33.0 µM); 98% (active) (at 100.0 µM).

As for `COc1ccc([N+](=O)[O-])c2c(NCCCN(C)C)c3ccccc3nc12`, the growth inhibition is 1% (at 1.2 µM); 2% (at 3.7 µM); 5% (at 11.0 µM); 17% (at 33.0 µM); 38% (at 100.0 µM).

On to `Nc1ccn(C2OC(COP(=O)(O)O)C(O)C2O)c(=O)n1` (stereo not given), for which the growth inhibition was -1% (at 1.2 µM); -1% (at 3.7 µM); -1% (at 11.0 µM); 1% (at 33.0 µM); 12% (at 100.0 µM).

In the case of `COc1ccc(/C=C/c2sc3ccccc3[n+]2CCCCI)cc1OC`, the growth inhibition (at 1.2 µM) was -3%; the growth inhibition (at 3.7 µM) is -3%; the growth inhibition (at 11.0 µM) was -6%; the growth inhibition (at 33.0 µM) was 26%; the growth inhibition (at 100.0 µM) is 97% (active).

For `COc1cccc2c1C(=O)c1c(O)c3c(c(O)c1C2=O)C[C@@](O)(C(C)=O)C[C@@H]3OC1CC(OC(C)=O)C(OC(C)=O)C(C)O1` (stereo not given in full), the growth inhibition (at 1.2 µM) is -23%; the growth inhibition (at 3.7 µM) was -18%; the growth inhibition (at 11.0 µM) was -2%; the growth inhibition (at 33.0 µM) was 0%; the growth inhibition (at 100.0 µM) was 12%.

Regarding `O=[N+]([O-])c1ccc2c(c1)/C(=N/N=C1c3ccccc3Cc3ccccc31)c1cc([N+](=O)[O-])cc([N+](=O)[O-])c1-2`, the growth inhibition is 15% (at 1.2 µM); 41% (at 3.7 µM); 98% (active) (at 11.0 µM); 98% (active) (at 33.0 µM); 94% (active) (at 100.0 µM).

As for `O=C(NNc1ccccc1)c1ccc(Cl)c(Cl)c1`, the growth inhibition by setting is: (at 1.2 µM) 1%; (at 3.7 µM) -1%; (at 11.0 µM) 2%; (at 33.0 µM) 15%; (at 100.0 µM) 37%.

(Values after PubChem BioAssay (NCI).)
